Assay results from the supplement of paper PMC6555819.

Experiments:
Assay in all cases: PBM binding z-score (relative to random genomic background probes); higher = stronger binding; sequences stand for … in GC…GCGATTGACAGCGTAGAATGAAGG
[1] = tested on: FXR:RXRa (NR concentration 270 nM, RXRa partner concentration 90 nM)
Summary of the method: (§1)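 Ligand-free nuclear receptor dimers were bound for 1 h to custom Agilent 4×180K protein-binding microarrays. Detection used antibodies against each partner (one per run). Binding z-scores rest on regression-normalized fluorescence, with random background probes as the reference.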

[2] = tested on: LXRa:RXRa (NR concentration 270 nM, RXRa partner concentration 90 nM)
Summary of the method: as §1

[3] = tested on: LXRa homodimer (NR concentration 270 nM)
Summary of the method: as §1

[4] = tested on: LXRb:RXRa (NR concentration 270 nM, RXRa partner concentration 90 nM)
Summary of the method: as §1

[5] = tested on: LXRb homodimer (NR concentration 270 nM)
Summary of the method: as §1

[6] = tested on: PPARa:RXRa (NR concentration 270 nM, RXRa partner concentration 90 nM)
Summary of the method: as §1

[7] = tested on: PPARg:RXRa (NR concentration 180 nM, RXRa partner concentration 90 nM)
Summary of the method: as §1

[8] = tested on: PPARg:RXRa 270nM:90nM, anti-RXR (NR concentration 270 nM, RXRa partner concentration 90 nM)
Summary of the method: as §1

[9] = tested on: PPARg:RXRa 30nM:10nM, anti-RXR (NR concentration 30 nM, RXRa partner concentration 10 nM)
Summary of the method: as §1

[10] = tested on: PPARg:RXRa 90nM:30nM, anti-RXR (NR concentration 90 nM, RXRa partner concentration 30 nM)
Summary of the method: as §1

[11] = tested on: PPARg:RXRa DBDmut IVT, anti-RXR (DBD mutation: RXRa K156A/R161A, NR concentration 270 nM, RXRa partner concentration 90 nM)
Summary of the method: as §1

[12] = tested on: PPARg:RXRa IVT, anti-PPARg (NR concentration 270 nM, RXRa partner concentration 90 nM)
Summary of the method: as §1

[13] = tested on: PPARg DBDmut:RXRa IVT, anti-PPARg (DBD mutation: PPARg1 K132A/R137A, NR concentration 270 nM, RXRa partner concentration 90 nM)
Summary of the method: as §1

[14] = tested on: PPARg DBDmut IVT, anti-PPARg (DBD mutation: PPARg1 K132A/R137A, NR concentration 270 nM)
Summary of the method: as §1

[15] = tested on: PPARg homodimer (NR concentration 180 nM)
Summary of the method: as §1

[16] = tested on: PXR:RXRa (NR concentration 270 nM, RXRa partner concentration 90 nM)
Summary of the method: as §1

[17] = tested on: PXR homodimer (NR concentration 270 nM)
Summary of the method: as §1

[18] = tested on: RARa:RXR (NR concentration 270 nM, RXRa partner concentration 90 nM)
Summary of the method: as §1

[19] = tested on: RARa homodimer (NR concentration 270 nM)
Summary of the method: as §1

[20] = tested on: RARb:RXRa (NR concentration 270 nM, RXRa partner concentration 90 nM)
Summary of the method: as §1

Sequence | PBM binding z-score [1] | PBM binding z-score [2] | PBM binding z-score [3] | PBM binding z-score [4] | PBM binding z-score [5] | PBM binding z-score [6] | PBM binding z-score [7] | PBM binding z-score [8] | PBM binding z-score [9] | PBM binding z-score [10] | PBM binding z-score [11] | PBM binding z-score [12] | PBM binding z-score [13] | PBM binding z-score [14] | PBM binding z-score [15] | PBM binding z-score [16] | PBM binding z-score [17] | PBM binding z-score [18] | PBM binding z-score [19] | PBM binding z-score [20]
TCATATAGGTAATACAGGTAAAAGTCGGCATCTA | 1.15 | 1.13 | 0.377 | 0.915 | 0.455 | 1.48 | 1.61 | 2.58 | 4.14 | 3.49 | 4.07 | 2.77 | 1.1 | 1.94 | 1.08 | 0.705 | 0.364 | 0.922 | 1.47 | 0.572
ACAGACAGGTGAGTGAAGGTAACTTAGCTGGACG | 0.0414 | 0.0601 | -0.497 | -0.508 | -0.62 | -0.0817 | 0.693 | -0.15 | -0.0448 | -0.0872 | 0.507 | 0.549 | -0.0823 | -0.397 | 0.206 | -0.213 | -0.19 | 0.132 | -0.0854 | 0.486
ATCGAAAGGTAGTGAGGTGAGTATACAGAAAGGC | 0.0464 | -0.187 | 0.0161 | -0.247 | -0.154 | 0.153 | 0.582 | 0.0693 | 0.155 | 0.0111 | -0.75 | 0.597 | 0.685 | 1.02 | -0.358 | -0.273 | 0.226 | -0.126 | 0.18 | 0.322
CGAACTAAGTCAAGGACAGTGAATCTCCGCACGC | -0.155 | -0.206 | -0.211 | -0.441 | -0.793 | -0.228 | 0.372 | -0.132 | -0.287 | -0.694 | 0.868 | 0.214 | -0.424 | -0.249 | -0.418 | -0.229 | -0.329 | 0.0296 | -0.646 | 0.556
AGTCAAAGTTCACTAAGTAACGTAAGATTCAGCT | 4.76 | 4.94 | 3.18 | 3.15 | 1.11 | 3.95 | 5.72 | 5.28 | 2.69 | 4.76 | 0.606 | 2.21 | 1.04 | 1.31 | 1.66 | 3.63 | 2.31 | 2.77 | 1.23 | 4.8
TCAGACAGGTGAAGGCAACTCAGGTACGCAGTCG | 0.773 | 0.656 | -0.307 | 0.471 | -0.243 | 0.995 | 0.701 | 1.77 | 3.36 | 2.58 | 2.4 | 0.632 | -0.586 | -0.648 | 0.236 | 0.249 | -0.101 | 0.507 | -0.314 | 0.923
TGTTGTAGATCAAGCAGGTTAAGAAAGCCTGAGT | -0.212 | -0.245 | -0.47 | -0.0172 | -0.215 | 0.282 | -0.51 | -0.0645 | -0.0716 | -0.0785 | -0.275 | 0.329 | 0.0224 | -0.646 | -0.211 | 0.13 | 0.0391 | 0.16 | 0.163 | -0.116
CGAACTAGGTCATCCAGGACAATGAATACATTGA | 4.61 | 2.74 | 0.73 | 2.14 | 0.294 | 4.83 | 7.88 | 6.22 | 4.07 | 6.1 | 7.89 | 8.42 | 3.32 | 1.7 | 1.95 | 2.1 | 2.1 | 2.31 | 0.706 | 3.87
TAGCTTAGGTCATGCGGGCCAGTATAGTGTCGGC | 4.63 | 3.38 | 0.514 | 1.93 | 0.519 | 3.57 | 1.32 | 1.95 | 0.0747 | 0.973 | 1.52 | 1.65 | 1.35 | 0.321 | 1.44 | 1.85 | -0.011 | 2.73 | -0.0276 | 3.87
CGAACTAGGTCATGGACAGGACAGTGAATAGTAA | 3.85 | 2.37 | -0.0954 | 1.81 | -0.546 | 4.79 | 8.05 | 6.56 | 4.17 | 6.19 | 8.1 | 8.31 | 3.01 | 0.998 | 1.68 | 1.65 | -0.17 | 2.55 | 0.249 | 3.88
ACTAGTTGGTCCGCTGAGGTCACACACAATTCGG | 2.59 | 2.61 | 1.91 | 3.24 | 0.456 | 3.57 | 1.38 | 1.99 | 0.517 | 1.36 | 0.592 | 1.67 | 0.377 | -0.126 | 2.76 | 4.69 | 2.24 | 4.51 | 0.677 | 2.97
AGAATGAGGTTTTACGTAGATCAGGGAAGAAAGT | -0.139 | -0.0557 | -0.184 | -0.13 | -0.304 | -0.000129 | 0.251 | -0.0665 | 0.263 | 0.297 | 0.314 | -0.118 | 0.643 | 0.771 | 0.322 | 0.0449 | 0.0851 | 0.000653 | 0.0667 | -0.00199
CCAGACAGCTGAAAGGTAACTCAGTCTGGTACGC | -0.259 | -0.27 | -0.368 | -0.00199 | -0.748 | 0.193 | 0.377 | -0.223 | -0.581 | -0.401 | -0.0276 | -0.495 | -0.361 | -0.671 | -0.141 | -0.177 | -0.344 | 0.0105 | -0.368 | 0.0484
AGTCAAAGTTCATCTAAGTAACGTAAGATATGCT | 6.46 | 5.91 | 4.97 | 3.59 | 1.65 | 4.76 | 6.53 | 6.27 | 3.47 | 5.55 | 0.404 | 2.37 | 0.832 | 1.41 | 2.51 | 4.78 | 4.97 | 3.48 | 1.03 | 5.03
